Assay outcomes: PubChem BioAssay, National Center for Advancing Translational Sciences (NCATS)
SW480 rereplic: A quantitative high throughput screen for small molecules that induce DNA re-replication in SW480 colon adenocarcinoma cells; SW480 DNA re-replication, Hoechst DNA content imaging, 48 h; Potency, µM (titrated, usually from 46.1 µM), hits mostly activators; 340,000 compounds, 1.8% hits; AID 624297, 2012; note: nearly all actives have a fitted effect of over 55% in size
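SW480 cells exposed to compounds for 48 hr at 37 C, 5% CO2, then Hoechst-stained 40 min. Nuclear DNA content imaged by fluorescence scanning (405 nm excitation, 500-530 nm emission); re-replication scored as increased high-intensity nuclei.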
PTAP TSG101 blk: qHTS Assay for Iinhibitors of HIV-1 Budding by Blocking the Interaction of PTAP/TSG101 | Tumor susceptibility gene 101 protein (Homo sapiens), Q99816 | Fluorescence polarization, FITC-PTAP peptide / Tsg101 binding | Potency, µM (highest dose often 115 µM), hits mostly inhibitors | 340,000 tested, under 10 active | AID 493005, 2010; active = well fitted inhibition curve with a large enough effect in the main read-out, with a control signal flat, not every such curve was filed as active; inconclusive = small, poorly fitted or top-dose-only effect, or effect the other way, or a change in a side signal; inactive = no such curve, though single readings can be large or run the other way
Target sequence (Q99816 whole entry, looked up): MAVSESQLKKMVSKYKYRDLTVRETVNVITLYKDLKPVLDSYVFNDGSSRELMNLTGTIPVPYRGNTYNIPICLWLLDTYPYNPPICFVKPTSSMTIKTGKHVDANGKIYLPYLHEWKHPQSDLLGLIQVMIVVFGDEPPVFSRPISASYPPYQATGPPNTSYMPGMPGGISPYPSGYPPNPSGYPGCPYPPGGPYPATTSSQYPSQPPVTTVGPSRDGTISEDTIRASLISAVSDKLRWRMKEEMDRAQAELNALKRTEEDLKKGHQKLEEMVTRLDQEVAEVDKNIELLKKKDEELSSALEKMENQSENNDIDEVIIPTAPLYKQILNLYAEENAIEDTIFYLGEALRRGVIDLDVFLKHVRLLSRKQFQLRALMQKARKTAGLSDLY
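Fluorescence polarization binding of Tsg101 binding domain (10 uM final) to FITC-labeled PTAP peptide (50 nM final) in HEPES pH 7.5 buffer with NaCl, Tween 20, EDTA, TCEP. Compounds added before peptide; binding 20 min at RT.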
KB-3-1 cytotox: qHTS assay for MDR1-selective chemotherapeutics: Primary screen using the parental adenocarcinoma cell KB-3-1; KB-3-1 viability, CellTiter-Glo ATP luminescence, 72 h; Potency, µM (highest dose often 46.1 µM), hits mostly cytotoxic; 400,000 compounds, 1.4% hits; AID 1347075, 2019; note: nearly all actives have a fitted effect of over 60% in size
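Viability of parental KB-3-1 cells, measured by CellTiter-Glo luminescence, followed a 72 h incubation at 37 °C with pinned compounds in phenol-red-free DMEM containing 10% FBS.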
MCF10A rereplic: A quantitative high throughput screen for small molecules that induce DNA re-replication in MCF 10a normal breast cells | MCF 10A DNA re-replication, Hoechst nuclear intensity, 48 h | Potency, µM (top dose mostly 46.1 µM), usual class: activators | 350,000 compounds, 2.9% hits; note: nearly all actives have a fitted effect of over 50% in size
KB-V1 cytotox: qHTS assay for MDR1-selective chemotherapeutics: Primary screen using the drug-selected MDR subline cells KB-V1 | Potency, µM (series often up to 46.1 µM), actives largely listed as cytotoxic | 400,000 compounds, 3.4% hits | KB-V1 MDR cells viability, CellTiter-Glo, 72 h | AID 1347076, 2019; note: nearly all actives have a fitted effect of over 60% in size
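Drug-selected KB-V1 cells, grown in DMEM lacking phenol red with 10% FBS, receive compound titrations; after three days at 37 degrees C, surviving cell ATP is quantified by CellTiter-Glo luminescence and responses normalized and curve-fitted.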
PINK1 modulator: A Quantitative High throughput Screen to Identify Chemical Modulators of PINK1 Expression | PINK1 immunofluorescence, high-content cytometry, 24 h | Potency, µM (doses to about 76.6 µM), usual class: activators | 410,000 compounds, 0.2% hits | AID 624263, 2012; active = well fitted activation curve with a large enough effect; inconclusive = small, poorly fitted or top-dose-only effect; cell line not stated here; note: nearly all actives have a fitted effect of over 65% in size
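Decision-based qHTS: stable cells, 24 h exposure to five compound concentrations, CCCP as control. Fixed cells stained for PINK1 plus nuclear, mitochondrial and cell markers, cytometer read.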
Numbers stand for hits; . = inactive; ? = inconclusive; / = not tested or not shown; ! = a repeat was not active; [ ] = dose if it differs, or a comment. Sampled rows, rich in hits. Any-hit rate of the full collection: about 6.8%. Unless noted, calls come from the whole dose curve; as a rule, active = well fitted curve in the direction sought with a large enough effect; inconclusive = small, poorly fitted or top-dose-only effect, or another doubt; inactive = no such curve, though single readings can be large; an effect the other way counts as inactive or inconclusive.

SMILES	SW480 rereplic	PTAP TSG101 blk	KB-3-1 cytotox	MCF10A rereplic	KB-V1 cytotox	PINK1 modulator
COc1ccc(CN(Cc2ccco2)C(=O)c2ccccc2F)cc1	/	/	/	/	/	.
COCCCNC(=O)c1c(NC(=O)Cc2coc3c(C)c(C)ccc23)sc2c1CCCC2	/	/	.	/	.	.
COCCNC(=O)CCCn1c(SCC(=O)c2ccc(Br)cc2)nc2c(sc3ccccc32)c1=O	/	/	/	/	/	.
O=C1NC(=S)S/C1=C\c1ccc(SCc2ccco2)o1	.	.	.	.	?	.
O=C(c1ccc(CS(=O)c2cccc(Cl)c2)o1)N1CCCCCC1 (stereo not drawn)	.	.	.	.	23.1µM	.
CCOC(=O)c1cc(-c2ccco2)nc2c1c(C)nn2-c1ccccc1	.	.	.	9.2µM	.	.
O=C(CSc1ccc(-c2ccco2)nn1)NCc1ccc(F)cc1	.	.	.	.	.	.
Cc1ccc2nc(NC(=O)CN3CCN(c4ccccn4)CC3)sc2c1	.	.	.	?	.	.
Nc1cccc(N2C(=O)c3cccc4c(N)ccc(c34)C2=O)c1	.	?	.	.	.	.
COCCN1CCN(C(=O)c2cnn(-c3nccc(-c4ccccc4F)n3)c2-c2ccco2)CC1	/	/	/	/	/	.
CCCCOC(=O)c1ccc(NC(=O)c2cc(-c3cccs3)on2)cc1	/	/	.	/	.	.
COc1ccc(/C=N/NC(=O)c2nc(Cl)c(Cl)c(N)c2Cl)cc1COc1ccccc1F	.	.	.	.	.	.
CCOC(=O)C1=C(C)N=c2s/c(=C\c3ccc(OCC(=O)O)cc3)c(=O)n2C1c1ccc(OC(C)C)cc1 (stereo not drawn)	.	.	.	15µM	?	.
CC1CN(C(=O)N2CCC(C(=O)NC3CCCCCC3)CC2)c2cc(Cl)ccc2O1 (stereo not drawn)	/	/	.	/	.	.
COc1ccc(CCNC(=O)c2cccc(S(=O)(=O)N3CCCCC3)c2)cc1	.	.	.	.	.	.
COc1ccc(-c2c(O)c3c(OC)c4c(cc3oc2=O)OC(C)(C)CC4)cc1	/	/	/	/	/	.
CCOC(=O)c1cccc(NC(=O)c2c(NCc3ccccc3)[nH]c(=O)[nH]c2=O)c1	?	.	?	5.8µM	?	.
Cc1cccc(-c2nc(CN3CCCC(C(=O)NC4CCCCCC4)C3)c(C)o2)c1 (stereo not drawn)	?	.	.	?	21µM	.
CCOC(=O)c1ccccc1NC(=O)N(Cc1ccco1)C1CCN(C(C)=O)CC1	/	/	?	/	?	.
COc1ccc(C2=CC3=C(Br)C(=O)C(C)(OC(=O)c4ccc(Cl)nc4)C(=O)C3=CO2)cc1 (stereo not drawn)	.	.	.	.	.	14µM
CCOC(=O)c1cccc(NC(=O)NC(C)c2c(-n3cccc3)sc3c2CCN(C)C3)c1 (stereo not drawn)	/	/	/	/	/	.
COc1ccc(F)c(CN2CCOc3ccc(CN4CCC(O)(c5cccnc5)CC4)cc3C2)c1	/	/	/	/	/	.
COc1cc(C(=O)N/N=C(\C)c2ccccn2)cc(OC)c1OC	3.7µM	.	6.5µM	?	7.3µM	.
Cn1c(=O)c2c(nc(N3CCOCC3)n2Cc2ccccc2)n(C)c1=O	/	/	.	/	.	.
Cc1oc(-c2ccccc2F)nc1CN1CCC(C(=O)NCCC2=CCCCC2)CC1	.	.	?	.	8.2µM	.
SMILES	SW480 rereplic	PTAP TSG101 blk	KB-3-1 cytotox	MCF10A rereplic	KB-V1 cytotox	PINK1 modulator
CCNc1ncc2nc(-c3cccs3)c(=O)n(-c3ccc(OC)cc3)c2n1	/	/	/	/	/	.
CC(C)C(=O)NC(=S)Nc1ccc(S(=O)(=O)N2CCCC2)cc1	.	.	.	?	14.6µM	.
Cc1ccc2nc(Cl)c(/C=N/Nc3ccc(C(=O)O)cc3)cc2c1	?	.	.	16µM	.	.
Oc1nc(Nc2ccc(F)cc2)sc1/C=C1\C=Nc2ccccc21	?	.	.	21µM	.	.
CCCCN(C)CCNC(=O)c1ccc2c(=O)n(CCc3ccccc3)c(=O)[nH]c2c1	/	/	.	/	.	.
COc1ccccc1Nc1nnc(SCC2CCCCO2)s1 (stereo not drawn)	?	.	16µM	?	9.2µM	.
CCOc1ccc(NC(=S)Nc2cc(OC)c(Cl)cc2OC)cc1	.	.	.	.	16µM	.
CC1=C(c2ccc(C(C)C)cc2)S(=O)(=O)N=C1N1CCC(C(=O)NCCc2ccco2)CC1	/	/	.	/	.	.
CC1CCCCC1NC(=O)/C(C#N)=C/c1ccc2c(c1)OCCO2 (stereo not drawn)	?	.	18µM	.	?	.
Cc1ccc(S(=O)(=O)N2CCOCC2)cc1C(=O)OCC(=O)N1CCc2ccccc2C1	.	.	.	.	11.6µM	.
CCOC(=O)c1sc2ncn(CC(=O)N(CC)CC)c(=O)c2c1C	?	.	.	14.6µM	.	.
O=C(Nc1ccc(Cl)c(S(=O)(=O)N2CCOCC2)c1)c1ccc(Cl)nc1	.	.	?	?	?	.
O=C(NC1CCCC1)c1ccc(CSCc2ccccc2F)o1	.	.	.	.	15µM	.
CCOC(=O)c1sc2ccccc2c1S(=O)(=O)N1CCN(c2cccc(C)c2)C(C)C1 (stereo not drawn)	/	/	/	/	/	.
Cc1ccc(CN(c2ccc(C(=O)Nc3ccc4c(c3)OCO4)cc2)S(C)(=O)=O)cc1	.	/	.	.	6.5µM	.
COc1ccc(C(=O)Nc2ccc(S(=O)(=O)N3CCOCC3)cc2)cc1	.[9.22 µM]	.	.	.	.	.
COc1ccc(O)c(/C=c2/sc3nc4cc(C)c(C)cc4n3c2=O)c1	.	.	?	.	18.4µM	.
CCCNC(=O)c1nnsc1S(=O)c1ccc(Cl)cc1 (stereo not drawn)	23µM	.	?	3.3µM	.	.
N#C/C(=C\c1cccc([N+](=O)[O-])c1)c1ccccn1	.	.	.	.	.	.
Cc1onc(-c2ccccc2Cl)c1C(=O)N(Cc1nc(-c2ccccc2)no1)C1CCCCC1	?	.	?	?	18µM	.
COc1cc2c(C#N)c(N3CCCC3)nc(N)c2c(N)n1	.	.	.	.	?	.
CCN(CC)c1nc(C#N)nc(N2CCOCC2)n1	/	/	.	/	?	.
CCCNC(=O)c1ccc2snnc2c1	.	.	.	.	.	.
